Holding throughout (test): DAPPL (digital affinity profiling via proximity ligation, sequencing); 10 mM Tris-HCl pH 7.5, 50 mM NaCl, 1 mM DTT, 4% glycerol, room temperature, 30 min; GST-TFs on glutathione beads, 16-mer random dsDNA library, 0.1% formaldehyde crosslink after washing; high values mean tight binding
Assay [1] has as its target T1, FLI1 (Homo sapiens, UniProt Q01543 1-452).
T1 sequence: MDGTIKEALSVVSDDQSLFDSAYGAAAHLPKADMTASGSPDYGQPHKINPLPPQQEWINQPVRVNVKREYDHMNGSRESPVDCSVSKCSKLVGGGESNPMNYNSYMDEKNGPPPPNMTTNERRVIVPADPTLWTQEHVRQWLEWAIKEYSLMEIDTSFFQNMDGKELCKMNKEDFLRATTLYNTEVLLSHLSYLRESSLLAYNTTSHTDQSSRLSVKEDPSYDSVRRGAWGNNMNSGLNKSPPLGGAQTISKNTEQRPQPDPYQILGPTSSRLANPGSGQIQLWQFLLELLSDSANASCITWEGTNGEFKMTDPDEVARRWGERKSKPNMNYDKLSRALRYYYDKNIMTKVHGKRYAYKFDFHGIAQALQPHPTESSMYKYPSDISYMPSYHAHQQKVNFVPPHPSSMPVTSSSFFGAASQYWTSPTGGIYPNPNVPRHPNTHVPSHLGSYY
The conditions noted are these: protein: recombinant; tags: N-terminal GST; dsDNA, one strand shown. The gist of the method:
(§1)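 Sequencing on an Illumina NextSeq500 followed washing, crosslinking with 0.1% formaldehyde, proximity ligation (BsaI/T4 ligase, 1 h, 37 °C) and PCR amplification of pools that had been incubated for 30 min at room temperature with 200 nmole of a random double-stranded 16-mer DNA library in Tris/NaCl/DTT/glycerol buffer. Each pool held DNA-barcoded human transcription factors, expressed in yeast as GST fusions and captured on glutathione beads, plus a tag-only sample. Binding signal is a hexamer's read frequency for a factor divided by its frequency in the tag-only sample.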

The target of assay [2] is T2, ELK1 (Homo sapiens, UniProt P19419 1-428).
T2 sequence: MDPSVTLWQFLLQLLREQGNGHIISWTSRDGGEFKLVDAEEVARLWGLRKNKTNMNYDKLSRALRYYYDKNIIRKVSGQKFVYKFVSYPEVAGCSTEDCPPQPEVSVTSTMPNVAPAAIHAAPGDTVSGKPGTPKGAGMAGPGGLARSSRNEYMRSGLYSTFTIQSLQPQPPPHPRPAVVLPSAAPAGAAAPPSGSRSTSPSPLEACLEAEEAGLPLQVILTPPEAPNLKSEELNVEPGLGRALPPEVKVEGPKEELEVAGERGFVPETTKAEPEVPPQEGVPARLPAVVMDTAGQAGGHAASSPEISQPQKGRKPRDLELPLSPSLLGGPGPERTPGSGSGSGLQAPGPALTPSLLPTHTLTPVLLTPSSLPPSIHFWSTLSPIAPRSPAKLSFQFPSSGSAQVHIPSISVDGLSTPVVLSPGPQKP
Conditions: protein: recombinant; tags: N-terminal GST; dsDNA, one strand shown. The gist of the method:
as §1

The target in assay [3] is T3, GABPA (Homo sapiens, UniProt Q06546 1-454).
T3 sequence: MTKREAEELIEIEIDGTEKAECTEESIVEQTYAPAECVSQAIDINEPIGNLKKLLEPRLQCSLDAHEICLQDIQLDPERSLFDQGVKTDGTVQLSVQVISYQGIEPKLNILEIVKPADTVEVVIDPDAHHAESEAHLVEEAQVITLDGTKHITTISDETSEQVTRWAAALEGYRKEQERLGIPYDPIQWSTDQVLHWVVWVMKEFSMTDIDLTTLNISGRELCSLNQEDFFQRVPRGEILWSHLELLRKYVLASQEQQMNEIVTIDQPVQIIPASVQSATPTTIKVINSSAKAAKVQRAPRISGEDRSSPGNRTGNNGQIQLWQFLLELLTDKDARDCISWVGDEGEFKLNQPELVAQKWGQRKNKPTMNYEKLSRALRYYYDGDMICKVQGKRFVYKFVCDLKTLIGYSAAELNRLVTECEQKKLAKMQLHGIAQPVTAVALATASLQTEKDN
The conditions noted are these: protein: recombinant; tags: N-terminal GST; dsDNA, one strand shown. The gist of the method: as §1

The target of assay [4] is T4, ERG (Homo sapiens, UniProt P11308 1-479).
T4 sequence: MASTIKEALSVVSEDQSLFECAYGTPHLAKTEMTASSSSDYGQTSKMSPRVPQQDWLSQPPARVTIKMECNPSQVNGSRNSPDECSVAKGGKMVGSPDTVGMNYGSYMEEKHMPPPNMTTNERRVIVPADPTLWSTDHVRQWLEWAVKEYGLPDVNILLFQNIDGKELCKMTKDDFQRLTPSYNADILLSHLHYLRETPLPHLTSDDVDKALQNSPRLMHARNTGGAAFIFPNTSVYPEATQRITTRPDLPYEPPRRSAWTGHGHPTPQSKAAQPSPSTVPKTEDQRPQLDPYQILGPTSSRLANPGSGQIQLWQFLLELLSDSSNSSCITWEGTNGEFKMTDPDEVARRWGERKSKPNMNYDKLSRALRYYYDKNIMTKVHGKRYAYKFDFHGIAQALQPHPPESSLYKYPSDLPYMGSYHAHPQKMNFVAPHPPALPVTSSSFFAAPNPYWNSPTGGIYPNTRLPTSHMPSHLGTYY
Conditions: protein: recombinant; tags: N-terminal GST; dsDNA, one strand shown. An outline of the steps:
as §1

The target in assay [5] is ELF1 (Homo sapiens, UniProt P32519 1-619). Conditions: protein: recombinant; tags: N-terminal GST; dsDNA, one strand shown. An outline of the steps:
as §1

Assay [6] has as its target T5, EHF (Homo sapiens, UniProt Q9NZC4 1-300).
T5 sequence: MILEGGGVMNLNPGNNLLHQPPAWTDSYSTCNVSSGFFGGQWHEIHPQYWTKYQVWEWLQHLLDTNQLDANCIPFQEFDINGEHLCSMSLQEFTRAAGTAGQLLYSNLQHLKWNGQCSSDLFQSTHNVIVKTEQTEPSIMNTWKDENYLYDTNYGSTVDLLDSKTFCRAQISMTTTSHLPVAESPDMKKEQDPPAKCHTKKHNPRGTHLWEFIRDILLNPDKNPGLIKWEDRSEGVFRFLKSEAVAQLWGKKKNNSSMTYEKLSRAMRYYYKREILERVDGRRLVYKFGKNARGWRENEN
The conditions noted are these: protein: recombinant; tags: N-terminal GST; dsDNA, one strand shown. An outline of the steps: as §1

For assay [7], the target named is SPI1 (Homo sapiens, UniProt P17947 1-270). The conditions noted are these: protein: recombinant; tags: N-terminal GST; dsDNA, one strand shown. The gist of the method:
as §1

Assay [8] has as its target SPIB (Homo sapiens, UniProt Q01892 1-262). Conditions: protein: recombinant; tags: N-terminal GST; dsDNA, one strand shown. The gist of the method:
as §1

Assay [9] deals with T6, ELK3 (Homo sapiens, UniProt P41970 1-407).
T6 sequence: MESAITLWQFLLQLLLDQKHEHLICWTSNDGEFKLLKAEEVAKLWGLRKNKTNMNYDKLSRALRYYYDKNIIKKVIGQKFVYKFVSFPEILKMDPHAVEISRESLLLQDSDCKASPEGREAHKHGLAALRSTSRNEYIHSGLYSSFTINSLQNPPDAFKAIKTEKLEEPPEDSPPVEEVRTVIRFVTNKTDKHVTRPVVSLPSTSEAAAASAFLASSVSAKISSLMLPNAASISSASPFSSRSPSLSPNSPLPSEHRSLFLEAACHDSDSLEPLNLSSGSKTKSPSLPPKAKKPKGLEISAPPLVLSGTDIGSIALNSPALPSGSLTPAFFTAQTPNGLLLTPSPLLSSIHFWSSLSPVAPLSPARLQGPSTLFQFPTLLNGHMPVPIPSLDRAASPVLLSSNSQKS
The conditions noted are these: protein: recombinant; tags: N-terminal GST; dsDNA, one strand shown. The gist of the method: as §1

The target in assay [10] is T7, FEV (Homo sapiens, UniProt Q99581 1-238).
T7 sequence: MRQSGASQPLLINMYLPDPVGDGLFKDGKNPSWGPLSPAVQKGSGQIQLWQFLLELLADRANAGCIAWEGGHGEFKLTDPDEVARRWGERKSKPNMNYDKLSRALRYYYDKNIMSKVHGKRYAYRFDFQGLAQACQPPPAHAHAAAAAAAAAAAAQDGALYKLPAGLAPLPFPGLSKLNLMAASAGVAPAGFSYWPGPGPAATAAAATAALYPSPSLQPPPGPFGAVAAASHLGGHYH
Conditions: protein: recombinant; tags: N-terminal GST; dsDNA, one strand shown. The gist of the method: as §1

In assay [11] the target is ETV5 (Homo sapiens, UniProt P41161 1-510). Conditions: protein: recombinant; tags: N-terminal GST; dsDNA, one strand shown. The gist of the method:
as §1

Assay [12] addresses HSF1 (Homo sapiens, UniProt Q00613 1-529). Conditions: protein: recombinant; tags: N-terminal GST; chain copies: 3; dsDNA, one strand shown. The gist of the method:
as §1

In assay [13] the target is T8, SPIC (Homo sapiens, UniProt Q8N5J4 1-248).
T8 sequence: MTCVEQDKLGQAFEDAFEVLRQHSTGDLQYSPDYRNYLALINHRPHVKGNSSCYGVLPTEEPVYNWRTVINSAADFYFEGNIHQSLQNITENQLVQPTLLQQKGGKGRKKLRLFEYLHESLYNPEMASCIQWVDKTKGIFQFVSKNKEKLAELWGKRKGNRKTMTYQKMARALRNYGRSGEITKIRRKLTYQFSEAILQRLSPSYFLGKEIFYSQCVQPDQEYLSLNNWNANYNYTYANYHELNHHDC
Conditions: protein: recombinant; tags: N-terminal GST; dsDNA, one strand shown. The gist of the method:
as §1

The target of assay [14] is ELF4 (Homo sapiens, UniProt Q99607 1-663). The conditions noted are these: protein: recombinant; tags: N-terminal GST; dsDNA, one strand shown. An outline of the steps: as §1
The target in assay [15] is T9, ELK4 (Homo sapiens, UniProt P28324-2 1-405).
T9 sequence: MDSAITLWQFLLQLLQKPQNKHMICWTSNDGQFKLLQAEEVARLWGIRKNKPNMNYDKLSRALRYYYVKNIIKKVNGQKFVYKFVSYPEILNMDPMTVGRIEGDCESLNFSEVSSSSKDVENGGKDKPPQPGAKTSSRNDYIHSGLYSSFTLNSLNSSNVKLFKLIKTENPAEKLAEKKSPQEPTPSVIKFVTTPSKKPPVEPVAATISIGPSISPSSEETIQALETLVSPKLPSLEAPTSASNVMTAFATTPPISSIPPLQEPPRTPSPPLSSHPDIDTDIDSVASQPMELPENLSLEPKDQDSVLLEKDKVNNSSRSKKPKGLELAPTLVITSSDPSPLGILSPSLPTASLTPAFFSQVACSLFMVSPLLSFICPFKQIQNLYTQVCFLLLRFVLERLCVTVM
The conditions noted are these: protein: recombinant; tags: N-terminal GST; dsDNA, one strand shown. An outline of the steps: as §1

The target of assay [16] is T10, ETV2 (Homo sapiens, UniProt O00321 1-342).
T10 sequence: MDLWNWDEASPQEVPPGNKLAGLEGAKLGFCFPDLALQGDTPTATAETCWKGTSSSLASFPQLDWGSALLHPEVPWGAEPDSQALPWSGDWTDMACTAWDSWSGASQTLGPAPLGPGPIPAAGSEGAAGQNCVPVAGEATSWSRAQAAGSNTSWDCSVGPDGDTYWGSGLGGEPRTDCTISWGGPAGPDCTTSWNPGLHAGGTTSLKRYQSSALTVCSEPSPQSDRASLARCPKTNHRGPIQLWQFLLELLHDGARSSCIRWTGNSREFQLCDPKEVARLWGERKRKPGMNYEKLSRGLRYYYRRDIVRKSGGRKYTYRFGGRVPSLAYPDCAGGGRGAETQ
The conditions noted are these: protein: recombinant; tags: N-terminal GST; dsDNA, one strand shown. The gist of the method:
as §1

Assay [17] deals with T11, ELF3 (Homo sapiens, UniProt P78545 1-371).
T11 sequence: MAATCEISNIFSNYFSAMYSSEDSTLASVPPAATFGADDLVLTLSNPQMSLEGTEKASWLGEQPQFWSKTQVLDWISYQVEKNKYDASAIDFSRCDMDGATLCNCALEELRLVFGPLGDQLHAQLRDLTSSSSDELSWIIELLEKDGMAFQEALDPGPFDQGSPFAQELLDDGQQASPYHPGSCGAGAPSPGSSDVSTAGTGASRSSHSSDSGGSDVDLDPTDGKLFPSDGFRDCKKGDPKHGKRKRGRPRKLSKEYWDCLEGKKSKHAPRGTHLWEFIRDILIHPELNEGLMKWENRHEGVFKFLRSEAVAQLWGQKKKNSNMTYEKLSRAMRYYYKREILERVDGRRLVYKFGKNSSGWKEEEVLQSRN
The conditions noted are these: protein: recombinant; tags: N-terminal GST; dsDNA, one strand shown. The gist of the method: as §1

For assay [18], the target named is ETV1 (Homo sapiens, UniProt P50549 1-477). Conditions: protein: recombinant; tags: N-terminal GST; dsDNA, one strand shown. The gist of the method:
as §1

SPIB, sequence (Q01892 whole entry): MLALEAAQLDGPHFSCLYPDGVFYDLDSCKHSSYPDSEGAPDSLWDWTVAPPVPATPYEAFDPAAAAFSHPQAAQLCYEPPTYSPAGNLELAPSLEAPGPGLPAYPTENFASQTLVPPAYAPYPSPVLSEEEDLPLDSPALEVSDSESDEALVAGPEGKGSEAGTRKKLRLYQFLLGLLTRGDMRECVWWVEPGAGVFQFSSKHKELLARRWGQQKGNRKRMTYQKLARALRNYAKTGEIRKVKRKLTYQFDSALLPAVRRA
ELF4, sequence (Q99607 whole entry): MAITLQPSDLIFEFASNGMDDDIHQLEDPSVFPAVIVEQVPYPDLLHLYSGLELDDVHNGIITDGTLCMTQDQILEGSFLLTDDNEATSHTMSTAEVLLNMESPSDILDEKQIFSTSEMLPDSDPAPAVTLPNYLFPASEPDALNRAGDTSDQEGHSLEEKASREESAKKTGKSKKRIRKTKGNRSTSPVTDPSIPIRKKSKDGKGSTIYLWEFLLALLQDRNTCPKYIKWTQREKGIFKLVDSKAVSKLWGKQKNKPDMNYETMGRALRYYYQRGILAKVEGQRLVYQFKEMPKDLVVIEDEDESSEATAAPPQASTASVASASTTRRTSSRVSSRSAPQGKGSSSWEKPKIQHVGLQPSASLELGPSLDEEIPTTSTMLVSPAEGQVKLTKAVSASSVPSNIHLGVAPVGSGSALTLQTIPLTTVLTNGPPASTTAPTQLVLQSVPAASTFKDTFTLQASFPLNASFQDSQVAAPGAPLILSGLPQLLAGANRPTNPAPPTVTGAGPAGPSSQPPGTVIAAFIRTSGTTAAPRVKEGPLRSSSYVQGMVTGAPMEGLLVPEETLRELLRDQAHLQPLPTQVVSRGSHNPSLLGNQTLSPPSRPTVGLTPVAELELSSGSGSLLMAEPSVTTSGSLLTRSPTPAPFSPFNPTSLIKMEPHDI
HSF1, sequence (Q00613 whole entry): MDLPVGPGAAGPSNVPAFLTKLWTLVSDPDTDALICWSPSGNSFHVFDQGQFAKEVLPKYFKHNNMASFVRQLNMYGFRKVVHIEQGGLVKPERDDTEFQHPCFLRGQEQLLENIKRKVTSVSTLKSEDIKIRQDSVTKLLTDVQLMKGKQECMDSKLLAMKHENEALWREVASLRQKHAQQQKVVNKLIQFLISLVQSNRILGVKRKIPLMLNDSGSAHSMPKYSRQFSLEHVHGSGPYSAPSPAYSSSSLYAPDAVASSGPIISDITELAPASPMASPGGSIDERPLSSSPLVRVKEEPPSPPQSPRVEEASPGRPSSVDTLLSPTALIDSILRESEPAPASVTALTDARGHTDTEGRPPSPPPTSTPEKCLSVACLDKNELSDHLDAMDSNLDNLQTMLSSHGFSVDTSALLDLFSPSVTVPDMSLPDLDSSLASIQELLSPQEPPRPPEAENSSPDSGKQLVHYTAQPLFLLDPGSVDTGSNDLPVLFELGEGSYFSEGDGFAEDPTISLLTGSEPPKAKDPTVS
ETV5, sequence (P41161 whole entry): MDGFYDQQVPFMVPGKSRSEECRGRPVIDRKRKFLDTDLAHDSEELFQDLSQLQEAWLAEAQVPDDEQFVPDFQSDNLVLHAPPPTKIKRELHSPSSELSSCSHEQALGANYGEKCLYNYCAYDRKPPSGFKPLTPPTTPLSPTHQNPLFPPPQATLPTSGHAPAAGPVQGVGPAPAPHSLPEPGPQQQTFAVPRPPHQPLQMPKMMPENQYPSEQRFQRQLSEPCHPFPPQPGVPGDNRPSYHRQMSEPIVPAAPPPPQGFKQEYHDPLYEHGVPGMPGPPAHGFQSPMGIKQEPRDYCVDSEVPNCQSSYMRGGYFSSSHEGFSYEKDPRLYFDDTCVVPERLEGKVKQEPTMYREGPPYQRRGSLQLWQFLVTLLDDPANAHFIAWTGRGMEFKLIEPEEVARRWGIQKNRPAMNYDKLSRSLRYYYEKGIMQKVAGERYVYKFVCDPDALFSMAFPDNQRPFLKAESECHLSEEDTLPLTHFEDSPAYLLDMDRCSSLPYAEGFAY
ELF1, sequence (P32519 whole entry): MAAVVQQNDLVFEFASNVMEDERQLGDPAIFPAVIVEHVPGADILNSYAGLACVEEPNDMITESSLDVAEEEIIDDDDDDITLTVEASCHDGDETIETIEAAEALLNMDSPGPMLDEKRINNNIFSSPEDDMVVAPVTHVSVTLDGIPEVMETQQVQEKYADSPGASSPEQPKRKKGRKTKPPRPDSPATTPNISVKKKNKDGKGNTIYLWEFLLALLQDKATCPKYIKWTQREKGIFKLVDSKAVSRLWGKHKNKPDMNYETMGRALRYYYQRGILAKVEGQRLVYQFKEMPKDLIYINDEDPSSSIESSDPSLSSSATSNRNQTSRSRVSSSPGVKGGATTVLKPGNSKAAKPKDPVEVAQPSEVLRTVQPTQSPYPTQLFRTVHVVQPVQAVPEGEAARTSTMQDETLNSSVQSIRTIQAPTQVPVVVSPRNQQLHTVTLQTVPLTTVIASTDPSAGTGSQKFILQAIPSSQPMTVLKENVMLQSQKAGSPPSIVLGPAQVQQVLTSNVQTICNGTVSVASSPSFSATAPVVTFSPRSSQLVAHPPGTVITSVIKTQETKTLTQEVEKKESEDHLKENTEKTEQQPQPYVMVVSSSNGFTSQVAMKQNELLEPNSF
ETV1, sequence (P50549 whole entry): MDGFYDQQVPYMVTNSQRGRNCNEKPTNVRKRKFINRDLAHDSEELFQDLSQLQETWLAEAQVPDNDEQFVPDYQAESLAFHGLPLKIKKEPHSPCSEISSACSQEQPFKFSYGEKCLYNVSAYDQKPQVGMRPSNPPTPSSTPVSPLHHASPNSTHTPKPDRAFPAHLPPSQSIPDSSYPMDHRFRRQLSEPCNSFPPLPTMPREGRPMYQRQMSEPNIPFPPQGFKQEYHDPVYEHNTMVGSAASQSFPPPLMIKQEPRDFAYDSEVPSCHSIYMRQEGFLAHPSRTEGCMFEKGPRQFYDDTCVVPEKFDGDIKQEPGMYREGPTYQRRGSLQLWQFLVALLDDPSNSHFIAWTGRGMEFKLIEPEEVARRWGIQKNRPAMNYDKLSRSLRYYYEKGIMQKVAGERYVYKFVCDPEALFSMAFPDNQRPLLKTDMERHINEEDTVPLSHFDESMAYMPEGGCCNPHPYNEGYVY

Turning to ATGCAC, the binding signal was 1.28 fold enrichment (6-mer frequency, TF over GST control) in assay [1]; 1.33 fold enrichment (6-mer frequency, TF over GST control) in assay [2]; 1.33 fold enrichment (6-mer frequency, TF over GST control) in assay [3]; 1.2 fold enrichment (6-mer frequency, TF over GST control) in assay [4]; 1.3 fold enrichment (6-mer frequency, TF over GST control) in [5]; 1.21 fold enrichment (6-mer frequency, TF over GST control) in [6]. The binding signal in [7] is 1.3 fold enrichment (6-mer frequency, TF over GST control); in assay [8], 1.34 fold enrichment (6-mer frequency, TF over GST control); in assay [9], 1.34 fold enrichment (6-mer frequency, TF over GST control); in [10], 1.37 fold enrichment (6-mer frequency, TF over GST control); in assay [11], 1.28 fold enrichment (6-mer frequency, TF over GST control); in assay [12], 1.03 fold enrichment (6-mer frequency, TF over GST control). In addition, the binding signal was 1.19 fold enrichment (6-mer frequency, TF over GST control) in assay [13]; 1.3 fold enrichment (6-mer frequency, TF over GST control) in [14]; 1.36 fold enrichment (6-mer frequency, TF over GST control) in assay [15]; 1.3 fold enrichment (6-mer frequency, TF over GST control) in assay [16]; 1.36 fold enrichment (6-mer frequency, TF over GST control) in assay [17]; 1.19 fold enrichment (6-mer frequency, TF over GST control) in assay [18].

Source of the values: PMC7862700, “An all-to-all approach to the identification of sequence-specific readers for epigenetic DNA modifications on cytosine”.
